Reference: the supplement of paper PMC3545927
Some of the results follow. No count for the full screen is at hand.

Molecular target: furin, P09958
Test: furin cleavage Z-score vs untreated control; higher = more cleavage, active = 3.5 or more, inactive = 1 or less, 8 variable residues between constant flanks
Method: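 Multiplexed peptide-cDNA fusion cleavage assay. 8-mer variable peptides flanked by constant Cys-Ala (N-term) and Ala-Gly-Asn-Ala-Ser-Ala-Ser-Ala (C-term) and conjugated to a cDNA oligonucleotide were bead-immobilised via the N-terminus. They were treated with purified furin at a 1:10 enzyme:substrate ratio in 50 mM HEPES pH 7.5, 1 mM CaCl2, 100 mM NaCl for 7.5, 15 or 30 min. Released cDNA was counted by next-generation sequencing, and log counts versus no-furin controls were lowess-adjusted and converted to robust Z-scores.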

Sequence of furin, P09958 (P09958 whole entry): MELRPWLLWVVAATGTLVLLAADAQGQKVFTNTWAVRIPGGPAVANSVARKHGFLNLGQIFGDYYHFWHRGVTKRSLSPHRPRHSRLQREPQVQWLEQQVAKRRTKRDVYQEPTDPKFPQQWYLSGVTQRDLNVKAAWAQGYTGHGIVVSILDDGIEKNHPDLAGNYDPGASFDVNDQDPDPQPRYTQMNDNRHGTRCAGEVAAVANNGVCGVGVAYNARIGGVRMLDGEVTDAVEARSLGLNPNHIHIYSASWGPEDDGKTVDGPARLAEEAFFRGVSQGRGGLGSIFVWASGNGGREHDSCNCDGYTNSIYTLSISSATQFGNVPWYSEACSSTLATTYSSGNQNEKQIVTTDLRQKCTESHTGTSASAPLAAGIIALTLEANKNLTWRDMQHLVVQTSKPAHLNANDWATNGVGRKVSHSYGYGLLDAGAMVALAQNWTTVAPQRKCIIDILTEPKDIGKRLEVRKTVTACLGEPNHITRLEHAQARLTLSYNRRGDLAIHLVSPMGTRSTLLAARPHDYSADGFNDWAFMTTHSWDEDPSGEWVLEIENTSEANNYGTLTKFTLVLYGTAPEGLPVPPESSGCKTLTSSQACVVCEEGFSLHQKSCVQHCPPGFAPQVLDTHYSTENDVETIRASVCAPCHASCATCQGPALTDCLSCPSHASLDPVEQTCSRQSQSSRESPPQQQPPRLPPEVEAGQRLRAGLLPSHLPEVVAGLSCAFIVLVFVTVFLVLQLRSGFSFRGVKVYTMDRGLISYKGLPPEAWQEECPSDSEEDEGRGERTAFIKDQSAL

Sequence	furin cleavage Z-score (7.5 min)	furin cleavage Z-score (15 min)	furin cleavage Z-score (30 min)
CATTPCSGTWAGNASASA [HC1918]	0.438 (inactive)	1.03	0.941 (inactive)
CAAEEYVEIRAGNASASA [HC1204]	-0.657 (inactive)	2	-1.07 (inactive)
CAQIVGGVYLAGNASASA [HC175]	-0.135 (inactive)	-2.24 (inactive)	-1.9 (inactive)
CAVVRCSMSYAGNASASA [HC2033]	1.28	0.684 (inactive)	-0.612 (inactive)
CARERRDLFTAGNASASA [FS-2659]	5.35 (active)	8.1 (active)	7.97 (active)
CARERRNAIRAGNASASA [FS-3219]	3.48	4.37 (active)	4.64 (active)
CARERRGPATAGNASASA [FS-2487]	-1.34 (inactive)	0.671 (inactive)	-0.709 (inactive)
CARERRDVQRAGNASASA [FS-1696]	10.6 (active)	13.2 (active)	9.38 (active)
CARENRSLFTAGNASASA [FS-2009]	0.285 (inactive)	-0.333 (inactive)	-1.13 (inactive)
CARERRTLSVAGNASASA [FS-2661]	0.891 (inactive)	2.33	3.01
CARERRRLMSAGNASASA [FS-2660]	-1.21 (inactive)	-0.546 (inactive)	0.262 (inactive)
CARYKRAGESAGNASASA [FS-2472]	8.25 (active)	10.6 (active)	7.78 (active)
CARERRADHVAGNASASA [FS-2330]	1.39	0.278 (inactive)	2.34
CAAGCAWYELAGNASASA [HC922]	-0.796 (inactive)	-1.42 (inactive)	-1.58 (inactive)
CAKEMEECSQAGNASASA [HC1794]	0.752 (inactive)	0.717 (inactive)	0.689 (inactive)
CAEVPCHRPLAGNASASA [HC2405]	0.138 (inactive)	-0.494 (inactive)	0.866 (inactive)
CAREQRSNGLAGNASASA [FS-3245]	-0.772 (inactive)	0.724 (inactive)	1.43
CAREQRDICEAGNASASA [FS-2658]	0.169 (inactive)	0.317 (inactive)	0.297 (inactive)
CAREQRDVERAGNASASA [FS-2485]	1.98	3.86 (active)	2.52
CAKVTFDRLQAGNASASA [HC1396]	-1.13 (inactive)	-0.299 (inactive)	-2.04 (inactive)
CAKVIRHKRQAGNASASA [FS-681]	12.7 (active)	12.4 (active)	9.91 (active)
CAKVIDTLTCAGNASASA [HC221]	-1.35 (inactive)	-0.249 (inactive)	-0.555 (inactive)
CASVERIKRQAGNASASA [FS-303]	12.4 (active)	11.8 (active)	10.6 (active)
CASIERVKRQAGNASASA [FS-961]	10.9 (active)	11.9 (active)	7.3 (active)
CADVCCSMSYAGNASASA [HC1991]	-0.0698 (inactive)	-0.573 (inactive)	1.23
CATTDCSGSWAGNASASA [HC1871]	-0.934 (inactive)	-0.299 (inactive)	-0.368 (inactive)
CAEWTTPCSGAGNASASA [HC1968]	-0.833 (inactive)	-0.0659 (inactive)	0.694 (inactive)
